Data taken from PubChem BioAssay (EPA / NIEHS).
The source made the active and inactive calls. The calls were made as follows: active = hit-call score of the fitted dose curve at least 0.9, where 1 is the maximum; inactive = score below 0.9.

Target: CCAAT/enhancer-binding protein beta (Homo sapiens) (UniProt P17676)
Assay: ATG_C_EBP_CIS: Attagene CIS-FACTORIAL HepG2 Assay for human CCAAT/Enhancer Binding Protein (C/EBP) beta (AID 2282927)
Details: HepG2 Attagene cis-factorial transcription factor reporter; actives raise or lower the signal
Procedure, shortened: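 Transiently transfected HepG2 (MRTU library, endogenous TF-driven promoters); 24 h dosing; total RNA → oligo(dT) RT → PCR → 6-FAM primer extension → HpaI digest → CE; fit bidirectionally vs DMSO.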

CCAAT/enhancer-binding protein beta (Homo sapiens), sequence (P17676 whole entry, looked up): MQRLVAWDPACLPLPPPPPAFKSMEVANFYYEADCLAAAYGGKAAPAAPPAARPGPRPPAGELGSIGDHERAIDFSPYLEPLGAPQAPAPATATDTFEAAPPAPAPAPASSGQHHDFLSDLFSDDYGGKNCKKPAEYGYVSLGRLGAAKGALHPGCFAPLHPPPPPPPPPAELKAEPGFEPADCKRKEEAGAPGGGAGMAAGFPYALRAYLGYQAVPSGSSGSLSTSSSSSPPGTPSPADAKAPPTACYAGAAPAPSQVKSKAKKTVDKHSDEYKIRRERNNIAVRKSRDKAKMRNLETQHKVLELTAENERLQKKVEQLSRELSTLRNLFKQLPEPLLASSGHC

Structure (SMILES)	outcome	AC50
CCCSP(=S)(OCC)Oc1ccc(Cl)cc1Cl (stereo not drawn)	inactive	
CCC[CH2][Sn]([CH2]CCC)([CH2]CCC)[CH2]CCC		5.44 µM (active)
Cc1cc(Cl)ccc1O	inactive	
O=[N+]([O-])c1cccc2ccccc12	inactive	
ClCCCCl	inactive	
CNC(=O)CSP(=O)(OC)OC	inactive	
N#Cc1ccccc1N	inactive	
Cc1ccc2nc3sc(=O)sc3nc2c1		25 µM (active)
O=C(O)c1cc(I)cc(I)c1I	inactive	
O=C(NC(=O)c1c(F)cccc1F)Nc1cc(Cl)c(F)c(Cl)c1F	inactive	
CCN(CCO)CCO	inactive	
C1CN2CCN1CC2	inactive	
C=C(C)[C@@H]1CC=C(C=O)CC1	inactive	
CC1(C)[C@H](/C=C2\CCSC2=O)[C@@H]1C(=O)OCc1coc(Cc2ccccc2)c1	inactive	
O=c1nc(O)n(Cl)c(=O)n1Cl	inactive	
[F][Sn]([c]1ccccc1)([c]1ccccc1)[c]1ccccc1		2.15 µM (active)
O=C1C[C@@H]2OCC=C3CN4CC[C@]56c7ccccc7N1[C@H]5[C@H]2[C@H]3C[C@H]46	inactive	
C=CC(=O)NC(C)(C)CC(C)=O	inactive	
OCCCCO	inactive	
N#CS	inactive	

Structure (SMILES)	outcome	AC50
OC(c1ccc(Cl)cc1)(c1ccc(Cl)cc1)c1cccnc1		11.1 µM (active)
O=[N+]([O-])c1ccccc1O	inactive	
CCOc1cc(C=O)ccc1O	inactive	
C=CCOC(F)(C(F)(F)F)C(F)(F)F	inactive	
Cc1cc(Cl)ccc1OC(C)C(=O)O (stereo not drawn)	inactive	
Brc1ccc(Br)cc1	inactive	
CNC(=O)N(C)c1nc2ccccc2s1	inactive	
O=[N+]([O-])c1cc([As](=O)(O)O)ccc1O	inactive	
Cc1c([N+](=O)[O-])c(C)c([N+](=O)[O-])c(C(C)(C)C)c1[N+](=O)[O-]	inactive	
CCCSP(=S)(OCC)Oc1ccc(SC)cc1 (stereo not drawn)	inactive	
C#C[C@]1(O)CC[C@H]2[C@@H]3CCC4=CC(=O)CC[C@]4(C)[C@H]3CC[C@@]21C	inactive	
O=NN1CCCCCCC1	inactive	
BrCCCCBr	inactive	
CC(C)CP(=S)(S)CC(C)C	inactive	
O=c1[nH]c(=O)n(Cl)c(=O)n1Cl	inactive	
CC(C)=CC1C(C(=O)OCc2cccc(Oc3ccccc3)c2)C1(C)C (stereo not drawn)	inactive	
CCOP(=S)(OCC)Oc1ccc(Cl)cc1Cl	inactive	
CCN(CC)C(=O)C(Cl)=C(C)OP(=O)(OC)OC	inactive	
CC(C)(C1CCC(O)CC1)C1CCC(O)CC1 (stereo not drawn)	inactive	

Tested on: not listed separately
Assay: ATG_CMV_CIS: Attagene CIS-FACTORIAL HepG2 Assay for human CMV (Internal Marker) (AID 2282928);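 also: endpoint acts as a background internal control marker rather than a target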
Details: HepG2 CMV promoter reporter, transcription factor profiling; actives raise or lower the signal
Procedure, shortened: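 Reporter transcripts from transfected HepG2 cells are isolated after 24 h of chemical dosing, reverse-transcribed and amplified. Fragments labeled with 6-FAM are cut with HpaI and quantified by capillary electrophoresis; DMSO defines baseline.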

Structure (SMILES)	outcome	AC50
CCCSP(=S)(OCC)Oc1ccc(Cl)cc1Cl (stereo not drawn)	inactive	
CCC[CH2][Sn]([CH2]CCC)([CH2]CCC)[CH2]CCC	inactive	
Cc1cc(Cl)ccc1O	inactive	
O=[N+]([O-])c1cccc2ccccc12	inactive	
ClCCCCl	inactive	
CNC(=O)CSP(=O)(OC)OC	inactive	
N#Cc1ccccc1N	inactive	
Cc1ccc2nc3sc(=O)sc3nc2c1	inactive	
O=C(O)c1cc(I)cc(I)c1I	inactive	
O=C(NC(=O)c1c(F)cccc1F)Nc1cc(Cl)c(F)c(Cl)c1F	inactive	
CCN(CCO)CCO	inactive	
C1CN2CCN1CC2	inactive	
C=C(C)[C@@H]1CC=C(C=O)CC1	inactive	
CC1(C)[C@H](/C=C2\CCSC2=O)[C@@H]1C(=O)OCc1coc(Cc2ccccc2)c1	inactive	
O=c1nc(O)n(Cl)c(=O)n1Cl	inactive	
[F][Sn]([c]1ccccc1)([c]1ccccc1)[c]1ccccc1		0.334 µM (active)
O=C1C[C@@H]2OCC=C3CN4CC[C@]56c7ccccc7N1[C@H]5[C@H]2[C@H]3C[C@H]46	inactive	
C=CC(=O)NC(C)(C)CC(C)=O	inactive	
OCCCCO	inactive	
N#CS	inactive	

Structure (SMILES)	outcome	AC50
OC(c1ccc(Cl)cc1)(c1ccc(Cl)cc1)c1cccnc1	inactive	
O=[N+]([O-])c1ccccc1O	inactive	
CCOc1cc(C=O)ccc1O	inactive	
C=CCOC(F)(C(F)(F)F)C(F)(F)F	inactive	
Cc1cc(Cl)ccc1OC(C)C(=O)O (stereo not drawn)	inactive	
Brc1ccc(Br)cc1	inactive	
CNC(=O)N(C)c1nc2ccccc2s1	inactive	
O=[N+]([O-])c1cc([As](=O)(O)O)ccc1O	inactive	
Cc1c([N+](=O)[O-])c(C)c([N+](=O)[O-])c(C(C)(C)C)c1[N+](=O)[O-]		100 µM (active)
CCCSP(=S)(OCC)Oc1ccc(SC)cc1 (stereo not drawn)	inactive	
C#C[C@]1(O)CC[C@H]2[C@@H]3CCC4=CC(=O)CC[C@]4(C)[C@H]3CC[C@@]21C	inactive	
O=NN1CCCCCCC1	inactive	
BrCCCCBr	inactive	
CC(C)CP(=S)(S)CC(C)C	inactive	
O=c1[nH]c(=O)n(Cl)c(=O)n1Cl	inactive	
CC(C)=CC1C(C(=O)OCc2cccc(Oc3ccccc3)c2)C1(C)C (stereo not drawn)	inactive	
CCOP(=S)(OCC)Oc1ccc(Cl)cc1Cl		63 µM (active)
CCN(CC)C(=O)C(Cl)=C(C)OP(=O)(OC)OC	inactive	
CC(C)(C1CCC(O)CC1)C1CCC(O)CC1 (stereo not drawn)	inactive	
